Reference: PubChem BioAssay AID1159580 (chemical genetic matrix, 2015)
Screen size: about 5,500 compounds; about 2,000 (36%) were called active. Another 18% or so got no clear call; they are omitted. Rule as the data show it: active = normalized growth mostly below about 0.91 (no sharp cut-off); inconclusive = no clear call, values can overlap the other calls; inactive = mostly above about 0.92. The list shows a part of the results.

Assay: chemical genetic growth profiling, strain panel (AID 1159580);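 also: tested at 20 µM; growth read once vehicle control cultures reached saturation at 30 °C; 1 = growth at the plate median or of vehicle wells; lower values mean less growth of the strain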
Details: S. cerevisiae deletion strains, growth OD

Measured: normalized growth

CCC(=O)Nc1ccc(Cl)c(Cl)c1
inactive: locus YAL013W, strain DEP1, active compounds read low 0.99 | locus YAL021C, strain ccr4, active compounds read low 0.975 | locus YAL026C, strain drs2, active compounds read low 0.994 | locus YAL030W, strain snc1, active compounds read low 1.01 | locus YBL061C, strain skt5, active compounds read low 0.978 | locus YBR009C, strain hhf1, active compounds read low 0.982 | locus YBR021W, strain FUR4, active compounds read low 0.952 | locus YBR023C, strain chs3, active compounds read low 0.988 | locus YBR171W, strain sec66, active compounds read low 0.983 | locus YBR229C, strain ROT2, active compounds read low 1 | locus YBR231C, strain swc5, active compounds read low 0.982 | locus YBR279W, strain paf1, active compounds read low 0.99 | locus YCL011C, strain gbp2, active compounds read low 0.983 | locus YCL016C, strain dcc1, active compounds read low 0.989 | locus YCL029C, strain bik1, active compounds read low 1.01 | locus YCL061C, strain MRC1, active compounds read low 0.986 | locus YCL069W, strain vba3, active compounds read low 0.996 | locus YCR088W, strain abp1, active compounds read low 0.99 | locus YDL005C, strain med2, active compounds read low 0.981 | locus YDL035C, strain GPR1, active compounds read low 0.988 | locus YDL040C, strain nat1, active compounds read low 0.99 | locus YDL074C, strain BRE1, active compounds read low 0.898 | locus YDL101C, strain DUN1, active compounds read low 0.999 | locus YDL134C, strain PPH21, active compounds read low 1 | locus YDL185W, strain tfp1, active compounds read low 0.99 | locus YDL192W, strain arf1, active compounds read low 0.994 | locus YDR001C, strain nth1, active compounds read low 0.989 | locus YDR069C, strain doa4, active compounds read low 0.971 | locus YDR101C, strain arx1, active compounds read low 0.991 | locus YDR137W, strain rgp1, active compounds read low 1.03 | locus YDR150W, strain NUM1, active compounds read low 0.998 | locus YDR159W, strain sac3, active compounds read low 0.959 | locus YDR162C, strain NBP2, active compounds read low 0.985 | locus YDR195W, strain ref2 0.956 | locus YDR297W, strain sur2, active compounds read low 0.988 | locus YDR318W, strain mcm21, active compounds read low 0.996 | locus YDR334W, strain swr1, active compounds read low 0.996 | locus YDR335W, strain msn5, active compounds read low 0.988 | locus YDR388W, active compounds read low 1 | locus YDR392W, strain spt3, active compounds read low 0.98 | locus YDR502C, strain sam2, active compounds read low 0.998 | locus YEL003W, strain gim4, active compounds read low 0.992 | locus YEL037C, strain rad23, active compounds read low 1 | locus YEL061C, strain CIN8 (second series), active compounds read low 0.978 | locus YEL061C, strain CIN8, active compounds read low 0.994 | locus YER016W, strain bim1, active compounds read low 0.991 | locus YER110C, active compounds read low 0.996 | locus YER111C, strain swi4, active compounds read low 0.989 | locus YER155C, strain BEM2 (second series), active compounds read low 0.998 | locus YER155C, strain BEM2, active compounds read low 1.01 | locus YER167W, strain BCK2, active compounds read low 1 | locus YFR010W, strain ubp6, active compounds read low 0.993 | locus YGL078C, strain dbp3, active compounds read low 1.01 | locus YGL086W, strain mad1, active compounds read low 0.997 | locus YGL167C, strain pmr1, active compounds read low 0.984 | locus YGL173C, strain kem1, active compounds read low 0.978 | locus YGL227W, strain vid30, active compounds read low 0.988 | locus YGL240W, strain doc1, active compounds read low 0.96 | locus YGL248W, strain PDE1, active compounds read low 0.993 | locus YGL253W, strain hxk2, active compounds read low 1 | locus YGR078C, strain PAC10, active compounds read low 0.961 | locus YGR135W, strain pre9, active compounds read low 0.982 | locus YGR229C, strain SMI1, active compounds read low 0.958 | locus YGR252W, strain gcn5, active compounds read low 0.874 | locus YHR013C, strain ard1, active compounds read low 0.971 | locus YHR027C, strain rpn1, active compounds read low 0.994 | locus YHR030C, strain SLT2, active compounds read low 0.978 | locus YHR079C, strain IRE1 (second series), active compounds read low 0.999 | locus YHR094C, strain hxt1, active compounds read low 1 | locus YHR129C, strain ARP1, active compounds read low 0.988 | locus YHR142W, strain chs7, active compounds read low 1 | locus YHR200W, strain rpn10, active compounds read low 1 | locus YIL066C, strain RNR3, active compounds read low 0.991 | locus YIL073C, strain SPO22, active compounds read low 1.01 | locus YIL125W, strain kgd1, active compounds read low 1 | locus YIR030C, strain dcg1, active compounds read low 1 | locus YJL092W, strain hpr5, active compounds read low 0.985 | locus YJL095W, strain BCK1 (second series), active compounds read low 0.996 | locus YJL095W, strain BCK1, active compounds read low 0.924 | locus YJL115W, strain asf1, active compounds read low 0.992 | locus YJL129C, strain trk1, active compounds read low 0.968 | locus YJL134W, strain LCB3, active compounds read low 0.986 | locus YJL154C, strain vps35, active compounds read low 0.998 | locus YJL164C, strain tpk1, active compounds read low 1.01 | locus YJL166W, strain qcr8, active compounds read low 0.986 | locus YJL168C, strain set2, active compounds read low 1 | locus YJL187C, strain SWE1 (second series), active compounds read low 1.01 | locus YJL187C, strain SWE1, active compounds read low 0.984
